Shown is part of a subset that was picked to be rich in hits.
Pf Dd2 growth = Plasmodium falciparum Dd2 growth inhibition | P. falciparum Dd2 growth, SYBR Green, 72 h | Potency, µM (titrated, usually from 28.9 µM), for inactives: at the highest dose activity, negative = inhibition, hits mostly inhibitors | 120,000 tested, 4.3% active; active = well fitted inhibition curve with a large enough effect;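 note: plate controls were DMSO vehicle for no effect and reference drug for full effect; nearly all actives have a fitted effect of over 65% in size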
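Readout: SYBR Green fluorescence, 485 nm excitation, 535 nm emission, after ~16 h lysis at 37C. Before that, Dd2-infected red cells (2.5% hematocrit) grew 72 h with compound, 29 uM top final concentration.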
Starred values were filed as active, the others as inactive; i = inactive; [ ] = remark or other dose. Potency is the fitted concentration of half-maximal effect.

SMILES | Pf Dd2 growth
CCCN1CCC(N2CCCC(Cc3ccccc3)(C(=O)OCC)C2)CC1 (stereo not given) | 5µM*
CC1(c2ccccc2)N(Cc2ccccc2C#N)C(=O)OC12CCN(C(=O)Cc1ccccn1)CC2 (stereo not given) | i
COc1ccc(Cl)cc1NC(=O)Nc1c[nH]c(=O)[nH]c1=O | 37%
CN1CCN2C(=O)N(Cc3cccnc3)C[C@H]2C1 | -15%[44.1 µM]
CCOC(=O)N1CCc2c(sc3c2c(=O)n(CCc2ccccc2)c(=O)n3CC(=O)Nc2cccc(C)c2)C1 | i
O=S(=O)(NC[C@H]1O[C@@H](CO)[C@@H](O)[C@H]1N1CCN(c2ccccc2)CC1)c1ccc(F)cc1 | -25%
O=C(NCCN1CCCCC1)c1ccc(Cn2c(SCc3cccc(F)c3)nc3cccnc32)cc1 | 7.9µM*
CCOc1ccccc1NC(=O)N1CCC(Oc2ncccc2C(=O)N2CCCCC2)C1 (stereo not given) | -18%
CCN(CC)c1cc(CCC(=O)NCCCN2CCN(C)CC2)ccn1 | 13%
CCCn1c2ccccc2c2cnn(CC(=O)NCCN(CC)CC)c(=O)c21 | i
C#CCOc1c(Br)cc(C2C(C(=O)OC)=C(C)NC3=C2C(=O)c2ccccc23)cc1OCC (stereo not given) | i
CCOc1ccccc1NC(=O)C1=C(C)Nc2ncnn2C1c1ccc(C)o1 (stereo not given) | -10%
Cc1ccc(NC(=O)c2cc(S(=O)(=O)NCCc3ccc(Cl)cc3)ccc2F)cc1 | i
COc1cc(C(=O)N2CCC(c3n[nH]c(=O)n3-c3ccccc3)CC2)cc(OC)c1OC | i
CCC1Oc2ccc(NC(=O)Cc3ccccc3)cc2CN(Cc2cccc(OC)c2)C1=O (stereo not given) | -18%
Cc1ccc(-n2ncc(C(=O)N3CCN(c4ccccn4)CC3)c2C2CCN(C(=O)OC(C)(C)C)CC2)cc1C | 36%
COC[C@@H]1CN(C(=O)c2cccc(C)n2)C[C@H]1c1nc(C2CC2)no1 | -1%
Cc1nc2c(c(N[C@@H]3COCC[C@H]3OCc3ccccn3)n1)CCC2 | -16%
O=C(NC1CCCC1)c1ccc2c(c1)N(Cc1c(F)cccc1Cl)C(=O)c1ccccc1S2 | -19%
O=C(c1ccco1)N1CCC2(CCCCO2)CC1 | 2%
Cc1ccc(S(=O)(=O)N2CCCN(C(=O)C3CC3)c3ccccc32)cc1F | i
COc1ccc(C(=O)N2CCCC(c3nn(-c4ccccc4)c(=O)[nH]3)C2)cc1 (stereo not given) | i
CC(C)CN1CCN(C(=O)c2ccc3c(c2)C(O)CCCCCN3C)CC1 (stereo not given) | i
CCNC(=O)C1CCN(c2nnc(C)c3c(C)n(-c4ccc(OC)cc4)nc23)CC1 | 8.9µM*
Cc1c(Cl)cccc1-n1ncc(C(=O)Nc2ccc(F)cc2F)c1C1CCN(C(=O)OC(C)(C)C)CC1 | -3%
SMILES | Pf Dd2 growth
O=C(c1ccn[nH]1)N1CCC(c2nc(CCOCC3CC3)no2)C1 (stereo not given) | 39%
COc1ccc(CC(=O)N[C@H]2[C@H](O)[C@H](O)C[C@@H]2c2ccc(C(F)(F)F)cc2)cc1 | -15%[44.1 µM]
O=C(NCc1ccccc1)NC[C@H]1Cn2c(-c3ccc(Cl)cc3)cnc2CO1 | 2.8µM*
Cc1cnc(C2CCC2)n1CC1CCN(C(=O)C(C)c2ccccc2)CC1 (stereo not given) | 8.9µM*
Cc1ccc(Cl)cc1N1CCN(C(=O)CCNS(=O)(=O)c2ccc3c(c2)CCN3C(=O)C2CC2)CC1 | -7%
Cc1ccc(Cl)cc1NC(=O)c1ccc(-c2nc(CSc3ccccc3)c(C)o2)cc1 | i
COc1ccc(-c2cc(C(=O)Oc3ccc(C)cc3)c3cc(C)ccc3n2)cc1 | i
COc1ccc(CCNC(=O)c2nnn3c2COC(c2ccc(C)cc2)C3)cc1OC (stereo not given) | 8.9µM*
CN(C)c1ccc(NC(=O)CCSc2nc(-c3ccco3)cc(C(F)(F)F)n2)cc1 | 11µM*
COC[C@@]12CC[C@@H](N3CCOCC3)C[C@H]1CCN(c1nccc(NC(C)C)n1)C2 | i
O=C1CCN(C(=O)C2CCN(C(=O)C3(c4ccccc4)CC3)CC2)CCCCCCN1 | 3%
CCO[C@H]1CN(C(=O)Cc2ccc3nc(C)[nH]c3c2)C[C@@H]1O | -19%
Cc1ccc(F)c(OCC(=O)c2ccc3c(c2)N(CCCC(=O)N2CCOCC2)C(=O)CO3)c1 | -8%
CC(C)Oc1ccc2c(NC(=O)CN3CCOCC3)nn(CC(F)(F)F)c2c1 | -10%
CC(C)Oc1ccc(CNC(=O)C2Cn3cccc3C(=O)N2C)cc1 (stereo not given) | 24%
Cc1noc(C)c1CC(=O)N1CCCC(COc2ccccc2C(=O)NC2CC2)C1 (stereo not given) | -1%
CC(C)c1nc2ccc(C(=O)NCc3ccc(N(C)C)cc3)cc2o1 | 22%
OCc1cccc(-c2ccc3ncc(Nc4cccc(C(F)(F)F)c4)n3n2)c1 | -20%[44.1 µM]
CCN1CCN(CCCNC(=O)c2cnn(-c3ccc(OC)cc3)c2C2CCN(C(=O)OC(C)(C)C)CC2)CC1 | -25%
COC(=O)c1ccc2nc(C[C@@H]3C[C@@H](C(C)C)[C@H](CNCc4ccc(OC)cc4O)C=C3C)[nH]c2c1 | -7%
O=C(CC1N=C2c3ccccc3N=C(SCC(=O)Nc3ccccc3F)N2C1=O)NCc1cccs1 (stereo not given) | 4µM*
CC(=O)N1CCCC2(C1)CN(C)c1ccc(C(=O)NCCc3ccccc3)cc12 (stereo not given) | 13%[44.1 µM]
CN(Cc1cccc(C(F)(F)F)c1)C(=O)c1ccc(F)cc1 | 11µM*
Cc1ncoc1C(=O)N1CCC(c2noc(-c3cccnc3)n2)C1 (stereo not given) | 49%[5.79 µM]
O=C(O)C[C@@H]1CCN(C(=O)C2CCCCC2)C[C@@H]1CCN1CCN(c2ccc(F)cc2)CC1 | -23%
SMILES | Pf Dd2 growth
CCCNC(=O)NC[C@@H]1C=C(C)[C@H](Cc2nc3ccccc3[nH]2)C[C@H]1C(C)C | i
Cc1ccc2[nH]c(=O)c(CCC(=O)NC3CCN(Cc4ccccc4)CC3)cc2c1 | 7.1µM*
Cc1ncc(C(=O)N2CCOCC2CC(=O)N2CCCC2)c(-c2ccccc2)n1 (stereo not given) | 6%
COc1cccc([S+](=O)([O-])N2CC3ON=C(C(=O)O)C3C2)c1 (stereo not given) | 5%
CCC1Oc2ccc(NC(=O)c3ccc([N+](=O)[O-])cc3)cc2CN(Cc2ccc(F)cc2)C1=O (stereo not given) | -10%
O=C(c1ccncc1)N1CCC(c2nnc3n2CCNC3)CC1 | -11%
CN1C(=O)[C@@H]2C[C@@H](CN2Cc2ccccc2)Oc2ccccc21 | i
Cc1cccc(C(=O)NC(C(=O)N2CCCC2)C2CCN(C(=O)c3cccs3)CC2)c1 (stereo not given) | i
COc1ccc(N2C(=O)C3(CCCCC3)C2C(=O)NCCCN2CCCCC2)cc1 (stereo not given) | 11µM*
COc1ccc(CNc2nc3c(S(=O)(=O)c4ccccc4)nnn3c3ccc(Cl)cc23)cc1 | -11%
Cc1ccccc1-c1nc2cnccn2c1NCCC(=O)N1CCC(C)CC1 | i
Cc1nc(CN2CCN(C(=O)C(c3ccccc3F)N(C)C)CC2)cs1 (stereo not given) | -1%
Cn1cc(S(=O)(=O)N2CCCC2)cc1C(=O)Nc1ccc(F)cc1F | -3%
CCc1ccc(C2NC(=O)c3[nH]nc(-c4cccc(OC)c4)c32)cc1 (stereo not given) | -10%
O=C(Cn1c(=O)n(CC2CCC(C(=O)NCCc3ccccc3)CC2)c(=O)c2ccccc21)Nc1ccccc1 (stereo not given) | -11%
O=C(CCNc1c(-c2ccc(F)cc2)nc2cnccn12)NC1CCCC1 | 20%
COc1ccc(-c2cc3c(cn2)CN(Cc2ccccc2)CCN3)cc1OC | 11µM*
CCN(CC)c1cc(CCC(=O)N2CCC(COC)CC2)ccn1 | 1%
COc1ccc(C2(C(=O)N3CCC4(CC3)CC(N3CCCCC3)CCO4)CC2)cc1 (stereo not given) | i

Bioassay records deposited in PubChem by National Center for Advancing Translational Sciences (NCATS).
